MazEF act: activators of E. coli MazEF toxin-antitoxin RNase, primary screen, biochemical, fluorescence, uHTS | activation, % at 20 µM | 350,000 tested, 0.32% active | AID 504720, 2011 | FAM/BHQ RNA-DNA oligo cleavage fluorescence, 5 h; in the data active means activation above about 50%
Target sequence (P0AE70 whole entry, looked up): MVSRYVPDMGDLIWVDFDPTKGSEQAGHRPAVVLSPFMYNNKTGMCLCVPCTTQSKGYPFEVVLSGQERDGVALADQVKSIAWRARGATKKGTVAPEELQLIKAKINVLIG
Yp Topo-I inh: Yersinia pestis topoisomerase I inhibitors, primary screen, biochemical, cleavage product accumulation, plate reader, single point; DNA topoisomerase I (Yersinia pestis CO92); Y. pestis Topo-I cleavage product accumulation; activity, % at 10 µM; 360,000 tested, 0.064% active; AID 504884, 2011; in the data active means activity above about 50%, passing the limit was not always enough
3CLpro inhibitor: SARS-CoV 3CLpro protease inhibitors, primary screen, biochemical, quenched FRET. Replicase polyprotein 1ab (Severe acute respiratory syndrome coronavirus), P0C6X7. inhibition, % at 6 µM. recombinant SARS-CoV 3CLpro, quenched FRET peptide cleavage. AID 1706, 2009. 290,000 tested, 0.14% active; in the data active means inhibition above about 12%
SSB-PriA inh: inhibitors of Klebsiella pneumoniae PriA binding to SSB C-terminal tail, primary screen, biochemical, AlphaScreen. AlphaScreen SSBct-PriA binding, biotinylated peptide. inhibition, % at 33 µM. 430,000 tested, 0.6% active. AID 1272365, 2023; in the data active means inhibition mostly above about 37%, no sharp cut-off; inactive means mostly below about 20%;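 further: plate controls were negative control peptide for no effect and reference peptide for full effect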
* = called active by the depositor; i = inactive; x = no result given; + = active, no number. In the library only some 0.9% were active in any assay of this set; here they are far more common.

SMILES | MazEF act | Yp Topo-I inh | 3CLpro inhibitor | SSB-PriA inh
CCCCCc1cc(=O)oc2c(C(CCN3CCCC3)c3ccc(N(C)C)cc3)c(OC)cc(OC)c12 (configuration not stated) | -14 | 1 | x | 50*
O=C(NCc1ccnc(-c2ccsc2)c1)c1ccc(OC(F)(F)F)cc1 | x | x | x | -27
COC(=O)Cn1cc(C=C2C(=O)NC(=O)NC2=O)c2ccccc21 | -231 | 8 | 0 | 5
CCn1nc(C(=O)N(CC2CCCO2)c2nc3c(C)c(Cl)ccc3s2)cc1C (configuration not stated) | x | x | x | -15
O=[N+]([O-])c1cc(CN2CCN(Cc3ccccc3)CC2)ccc1Sc1ccc(Cl)cc1 | x | x | x | 58*
O=C(NCc1ccc2[nH]c3c(c2c1)CCCC3)NC1CCCCC1 | x | x | x | 32
Oc1cc(NCCc2cccnc2)cc2cccnc12 | 15 | -2 | x | 85*
Cc1ccccc1OCCOCCN1CCCCCC1 | -1 | -1 | 8 | -1
Cc1ccc(OCCn2cnc(Cl)c2Cl)cc1 | 1 | 9 | 5 | 22
CCc1ccc(S(=O)(=O)Nc2ccc3c(c2)N(S(=O)(=O)c2ccccc2)CCC3)s1 | x | x | x | -8
Cc1cccc(NCc2ccc(O)c3ncccc23)c1 | 8 | 2 | -2 | 47*
CCOC(=O)CN1C=C(c2ccc3ccccc3n2)C(C[N+](=O)[O-])c2ccccc21 (configuration not stated) | 233* | -11 | -4 | -8
COc1ccc(NC(=O)CN2CCN(c3nc(-c4ccc(F)cc4)cs3)CC2)c(OC)c1 | -4 | 54* | -4 | 6
O=C(CCc1csc(NC(=O)Nc2ccccc2)n1)NCc1ccncc1 | x | x | x | -6
COc1ccc(CCNc2cc(C)nc3c(-c4ccccc4OC)cnn23)cc1OC | -2 | 15 | 1 | -21
O=C(NCCS(=O)(=O)N1CCN(c2ccccn2)CC1)c1c(F)cccc1Cl | x | x | x | -15
O=C1CC2(CCN(C(=O)C3CC(=O)N(c4ccccc4)C3)CC2)Oc2ccccc21 (configuration not stated) | 0 | 13 | x | -5
CN1/C(=C/C(=O)c2ccc(Cl)cc2)Sc2cc3c(cc21)OCO3 | 431* | -6 | 1 | -7
S=C(NCc1ccccc1)N/N=C/c1ccccn1 | x | x | x | i
CCc1cccc(NC(=S)Nc2cccc3ccccc23)c1 | 7 | 6 | 7 | 38*
COc1cc(/C=C2\SC(=S)N(NC(=O)c3ccccc3O)C2=O)ccc1O | -67 | 0 | 3 | 3
Clc1ccccc1OCCn1c2ccccc2c2nc3ccccc3nc21 | x | x | x | -14
COc1cc(OC)cc(C(=O)N(CCCn2ccnc2)c2nc3cc(C)cc(C)c3s2)c1 | x | x | x | 40*
O=C(CN1CCN(CC(O)c2cccs2)CC1)NC1CC1 (configuration not stated) | x | x | x | 10
CCc1ccc(-c2cc3c(SCC(=O)Nc4cc(OC)c(OC)c(OC)c4)nccn3n2)cc1 | x | x | x | 6
SMILES | MazEF act | Yp Topo-I inh | 3CLpro inhibitor | SSB-PriA inh
Cc1ccc(Cl)c2c(N=Nc3ccccc3)c(O)[nH]c12 | + | 0 | 1 | -13
COC(=O)C1=CN(c2cccc(C)c2)C=C(C(=O)OC)C1c1cc(OC)c(O)c([N+](=O)[O-])c1 | 2 | -8 | 2 | 53*
O=C(Cc1csc(Nc2ccccc2)n1)Nc1ccc2c(c1)OCCO2 | x | x | x | 18
CCn1c(/C=C/c2c(C)n(CC)c3ccccc23)nc2ccccc2c1=O | 70* | 3 | 5 | 4
COc1cc(Br)cc2cc(C(=O)Oc3cccc4cccnc34)c(=O)oc12 | x | x | x | 89*
COC(=O)N/N=C/c1ccc(-c2cc(Cl)ccc2Cl)o1 | 5 | 8 | 3 | x
Cc1cc(NCCc2ccccc2)c(C=O)c(=O)n1C | x | x | x | -26
COc1ccc(CCNC(=O)CSc2ccc(-c3ccccn3)nn2)cc1OC | x | x | x | 94*
CCOC(=O)c1oc2cc(NC(=O)c3cccs3)ccc2c1C | x | x | x | -11
COc1ccc(-c2cc(=Nc3ccc(C)cc3)c3ccccc3o2)cc1 | 7 | 7 | 7 | 10
CS(=O)(=O)N1N=C(c2ccccc2)CC1c1ccc2c(c1)OCO2 (configuration not stated) | 236* | 3 | 0 | -11
N#Cc1cc(-c2ccccc2)cn(Cc2c(Cl)cccc2Cl)c1=O | 43 | 4 | -1 | -5
O=C(Nc1nc(-c2ccccn2)cs1)c1cc(S(=O)(=O)N2CCOCC2)c(Cl)cc1Cl | x | x | x | 76*
Cn1ccnc1SCC1CCN(S(=O)(=O)c2ccc3c(c2)CCCC3)CC1 | x | x | x | 63*

Compound activity as filed in PubChem BioAssay.
